Source: PubChem (National Center for Advancing Translational Sciences (NCATS))
p53ts 39C tox – qHTS Screen for Compounds that Selectively Target Cancer Cells with p53 Mutations: Cytotoxicity of p53ts Cells at the Nonpermissive Temperature; Potency, µM (series often up to 46.1 µM), for the others: top-dose activity change, negative = cell killing, hits mostly cytotoxic; H1299-p53A138V viability at 39C, ATP luminescence, 24 h; AID 902, 2007; hit rate 1.5% among 130,000; note: % is set by controls: 0 for no effect and ±100 for the full control effect; nearly all actives have a fitted effect of over 55% in size
Imprint erasure – qHTS Assay for Compounds that Induce Erasure of Genomic Imprints; Potency, µM (top dose mostly 60.7 µM), without a hit: at the top dose activity change, positive = activation, most hits filed as activators; mouse ES Peg3-LacZ reporter, beta-gal luminescence, 40 h; hit rate 0.02% among 110,000
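Each well holds 300 Peg3LacZ-Neo (maternal) female ES cells incubated 40 h at 37C, 5% CO2. LacZ is measured by BetaGlo luminescence, with AC50 and maximum efficacy derived from dose-response curves.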
p53ts 32C tox – qHTS Screen for Compounds that Selectively Target Cancer Cells with p53 Mutations: Cytotoxicity of p53ts Cells at the Permissive Temperature | H1299-p53A138V at 32C, ATP luminescence viability, 24 h | Potency, µM (doses to about 46.1 µM), for the others: top-dose activity change, negative = cytotoxicity, most hits filed as cytotoxic | hit rate 0.93% among 130,000;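 note: 0% = DMSO and -100% = full killing by reference compound; nearly all actives have a fitted effect of over 55% in size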
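H1299-p53 A138V cells (temperature-sensitive p53) exposed 24 h to up to 46 uM compound at 32C, where p53 is wild-type in conformation. Viability read as ATP luminescence and normalised to DMSO and 100 uM tamoxifen. AC50 fitted with the Hill equation.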
The depositor's hits bear a star; u = inconclusive; x = no result shown; ! = repeats disagree; [ ] = remark or other dose. A selection: hits, their analogues and other compounds. The true share with any hit is near 1.8%. Calls come from the whole dose curve; as a rule, active = well fitted curve in the direction sought with a large enough effect; inconclusive = small, poorly fitted or top-dose-only effect, or another doubt; inactive = no such curve, though single readings can be large; an effect the other way counts as inactive or inconclusive. Potency is the fitted concentration of half-maximal effect.

SMILES	p53ts 39C tox	Imprint erasure	p53ts 32C tox
Oc1ccc2c3c1O[C@H]1c4c(c5ccccc5n4Cc4ccccc4)C[C@]4(O)[C@H](C2)N(CC2CC2)CC[C@@]314	32µM*	-29%	u
Cc1ccccc1Cn1cccc(C(=O)Nc2nc3ccccc3s2)c1=O	10µM*	-29%[10.9 µM]	11%
CN(C(=O)Cc1ccc(Cl)c(Cl)c1)[C@H](CN1CCCC1)c1cccc(N=C=S)c1	32µM*	-30%	32µM*
Cc1ccc(C(=O)Nc2c(C(=O)Nc3ccc(C)c(C)c3)sc3nc(C)cc(C)c23)cc1	6.3µM*	-5%[10.9 µM]	-24%
O=[N+]([O-])C(Br)Br	-5%	2%	-13%[1.84 µM]
O[N+]1=CC=CCC1=S.On1ccccc1=S.[Zn]	4µM*	-31%	0.79µM*
FC(F)(F)c1nc2ccc(SSc3ccc4nc(C(F)(F)F)[nH]c4c3)cc2[nH]1	-7%[9.22 µM]	-3%[10.9 µM]	2%[9.22 µM]
O=C(O)[C@@H](O)[C@@H](O)C1[O][Sb][O][C@@H]1CO (stereo partly drawn)	x	-17%[10.9 µM]	x
Cc1oc(-c2cccc(Cl)c2)nc1CN1CCC(C(=O)NCCCN2CCN(c3cccc(Cl)c3)CC2)CC1	10µM*	-9%[10.9 µM]	-17%
COC(=O)/C(C)=C\CC12OC(C)(C)C3CC(C=C4C(=O)c5c(OC)c6c(c(CC=C(C)C)c5OC431)OC(C)(CCC=C(C)C)C=C6)C2=O (stereo not drawn)	6.3µM*	-42%	4µM*
COc1ccc(/C=C/C(=O)Nc2ccc(C)cc2)cc1	-14%	-14%[10.9 µM]	u
C#CCN[C@H](C)Cc1ccccc1	x	-6%	x
NC[C@@H](Cc1ccccc1)P(=O)(O)O	-6%[9.22 µM]	-10%[10.9 µM]	1%[9.22 µM]
O=C(Cn1c(=O)oc2cc(S(=O)(=O)N3CCCCCC3)ccc21)NCc1ccccc1Cl	23%	-23%[10.9 µM]	32%
COC(=O)c1c(C)ccc2c(O)c3c(cc12)C(=O)c1c2c(cc(O)c1C3=O)[C@@]1(C)O[C@@](C)(O2)[C@@H](O)[C@H](N(C)C)[C@H]1O	12%[9.22 µM]	7%[10.9 µM]	-3%[9.22 µM]
COC(=O)[C@]1(C)CC[C@@]2(C)CC[C@@]3(C)C4=CC=C5C(=CC(=O)C(O)=C5C)[C@@]4(C)CC[C@@]3(C)C2C1 (stereo partly drawn)	13µM*	-45%	10µM*
CCCN1CC[C@@H]2c3cc(O)ccc3CC[C@H]21	4%	x	-3%
Cc1c([C@@H](C)[C@H]2NC[C@H](C)C[C@@H]2O)ccc2c1C[C@@H]1[C@H]2CC=C2C[C@@H](O)CC[C@@]21C	11%[9.22 µM]	x	5%[9.22 µM]
COc1ccc2c3c1O[C@@H]1C(=O)CC[C@@]4(O)[C@@H](C2)N(CC2CC2)CC[C@]314	14%	x	14%
O=C(O)/C=C\c1ccc[c]([Sb](=[O])([OH])[OH])c1	11%[9.22 µM]	x	9%[9.22 µM]
Cc1c(Cl)cccc1NC(=O)CN1C(=O)C(C)N=C(c2ccccc2)c2ccccc21 (stereo not drawn)	-15%	u	12%
C=CCN1CC[C@]23c4c5ccc(O)c4O[C@@H]2/C(=N/NC(=O)c2ccccc2)CC[C@@]3(O)[C@H]1C5	12%	x	-9%
CC(=O)Oc1c2c(c(CC=C(C)C)c3c1C(=O)C1=CC4CC5C(C)(C)OC(C/C=C(\C)C(=O)O)(C4=O)[C@]15O3)OC(C)(CCC=C(C)C)C=C2 (stereo partly drawn)	4µM*	-43%	4µM*
CCCCCCCCCOc1ccc2[nH]cc(CCN)c2c1	32µM*	-34%	u
CN1C[C@@H](CS(=O)(=O)N(C)C)C[C@H]2c3cccc4c3c(cn4C)C[C@@H]21	-8%	x	-4%
SMILES	p53ts 39C tox	Imprint erasure	p53ts 32C tox
COc1ccc2c(c1OC)CN1CCc3cc4c(cc3[C@H]1C2)OCO4	5%[20.6 µM]	-14%[16.8 µM]	-1%[20.6 µM]
CC(=O)c1ccc(NC(=O)c2sc3nc4c(cc3c2N)N2CCC4CC2)cc1	-22%	-6%[10.9 µM]	u
CCn1nc(-c2ccccc2)nc2c(=O)n(C)c(=O)nc1-2	4µM*	-98%	0.63µM*
Cc1ccc(NC(=O)Cn2c(=O)cc(-c3ccccc3)c3c(C)nn(C)c32)c(Cl)c1	u	-20%[10.9 µM]	5%
CCCCn1c(O)c(C=NC2CCCCC2N)c(=O)[nH]c1=O (stereo not drawn)	-16%	-5%	-9%
O=C(N1CCOCC1)C1(c2ccccc2)CCNCC1	9%[9.22 µM]	-9%[10.9 µM]	-6%[9.22 µM]
O=C(O)C[C@H]1OCC=C2CN3CC[C@]45c6ccccc6N[C@@H]4[C@H]1[C@H]2C[C@H]35	-3%[9.22 µM]	-11%[10.9 µM]	-2%[9.22 µM]
